{"source": "PubChem BioAssay (NCI)", "test": "NCI Yeast Anticancer Drug Screen. Data for the mlh1 rad18 strain (AID 175)", "settings": "S. cerevisiae mlh1 rad18 strain growth inhibition, hits give high values", "protocol": "Growth inhibition of yeast strains with defined genetic alterations is measured as a screen for potential anti-cancer activity. Selected strains with alterations in DNA damage repair or cell cycle control were exposed to compounds and growth inhibition was measured relative to vehicle treated controls. The strain used in this assay is mlh1 rad18", "key": {"[1]": {"settings": "at 5.0 µM (retest, dose inferred, filed as 0.5)"}, "[2]": {"settings": "at 50.0 µM (retest, dose inferred, filed as 5.0)"}}, "note": "Where “and” joins values, the source holds several entries; their conditions need not be identical. Equal entries are not always repeated. About 79,000 compounds went through this panel and 15% of them were active in at least one assay; those are over-represented in the sample as a whole. Unmarked numbers belong to inactive results. Calls of active or inactive are those of the source. Cut-off read from the data, not from the text of the source: active = growth inhibition above about 70%; inactive = the rest.", "data": [{"smiles": "c1ccc(N/N=C2\\CC(c3ccccc3)Oc3ccccc32)cc1", "note": "(configuration not stated)", "values": [{"measurement": "growth inhibition", "setting": "[1]", "value": -26, "unit": "%"}, {"measurement": "growth inhibition", "setting": "[2]", "value": 50, "unit": "%"}, {"measurement": "growth inhibition", "setting": "at 50.0 µM", "value": "72.5% (active)"}]}, {"smiles": "NNc1nnc(-c2ccccc2)nc1Cc1ccccc1", "values": [{"measurement": "growth inhibition", "setting": "[1]", "value": -30, "unit": "%"}, {"measurement": "growth inhibition", "setting": "[2]", "value": "97% (active)"}, {"measurement": "growth inhibition", "setting": "at 50.0 µM", "value": "83.6% (active)"}]}, {"smiles": "OC(c1ccc(Br)cc1)(c1cccs1)C1CC1", "note": "(configuration not stated)", "values": [{"measurement": "growth inhibition", "setting": "[1]", "value": 46, "unit": "%"}, {"measurement": "growth inhibition", "setting": "[2]", "value": "100% (active)"}, {"measurement": "growth inhibition", "setting": "at 50.0 µM", "value": "92% (active)"}]}, {"smiles": "C[Si](C)(C)Cc1ccccc1C(=O)O", "values": [{"measurement": "growth inhibition", "setting": "[1]", "value": -2, "unit": "%"}, {"measurement": "growth inhibition", "setting": "[2]", "value": "83% (active)"}, {"measurement": "growth inhibition", "setting": "at 50.0 µM", "value": "98.2% (active)"}]}, {"smiles": "CCC(C)/C(C)=N/NC(N)=O", "note": "(configuration not stated)", "values": [{"measurement": "growth inhibition", "setting": "[1]", "value": 1, "unit": "%"}, {"measurement": "growth inhibition", "setting": "[2]", "value": "76% (active)"}, {"measurement": "growth inhibition", "setting": "at 50.0 µM", "value": 68, "unit": "%"}]}, {"smiles": "CCSc1c2ccccc2c(-c2nc(F)nc(F)n2)n1CCc1ccccc1", "values": [{"measurement": "growth inhibition", "setting": "[1]", "value": -12, "unit": "%"}, {"measurement": "growth inhibition", "setting": "[2]", "value": "77% (active)"}, {"measurement": "growth inhibition", "setting": "at 50.0 µM", "value": "81.3% (active)"}]}, {"smiles": "CCOC(=O)C(NC(=O)c1ccccc1)[CH](c1ccccc1)[Sn]([c]1ccccc1)([c]1ccccc1)[c]1ccccc1", "note": "(configuration not stated)", "values": [{"measurement": "growth inhibition", "setting": "[1]", "value": -5, "unit": "%"}, {"measurement": "growth inhibition", "setting": "[2]", "value": "79% (active)"}, {"measurement": "growth inhibition", "setting": "at 50.0 µM", "value": "98% (active)"}]}, {"smiles": "CCCCCCCCCCCC[N+](C)(C)Cc1ccccc1", "note": "(tested in a mixture with another compound)", "values": [{"measurement": "growth inhibition", "setting": "[1]", "value": "94% (active) and 74% (active) and 78% (active)"}, {"measurement": "growth inhibition", "setting": "[2]", "value": "100% (active)"}, {"measurement": "growth inhibition", "setting": "at 50.0 µM", "value": "99.5% (active) and 98.9% (active)"}]}, {"smiles": "Cc1ccc(Cl)c2c(=O)c3ccccc3[nH]c12", "values": [{"measurement": "growth inhibition", "setting": "[1]", "value": 2, "unit": "%"}, {"measurement": "growth inhibition", "setting": "[2]", "value": 59, "unit": "%"}, {"measurement": "growth inhibition", "setting": "at 50.0 µM", "value": "71% (active)"}]}, {"smiles": "O=c1oc(C(C(F)(F)F)C(F)(F)F)nc2ccccc12", "values": [{"measurement": "growth inhibition", "setting": "[1]", "value": 15, "unit": "%"}, {"measurement": "growth inhibition", "setting": "[2]", "value": "88% (active)"}, {"measurement": "growth inhibition", "setting": "at 50.0 µM", "value": 50.6, "unit": "%"}]}, {"smiles": "Cc1nc2ccccc2c(=O)n1NC(=O)c1ccc(CS)cc1", "values": [{"measurement": "growth inhibition", "setting": "[1]", "value": -51, "unit": "%"}, {"measurement": "growth inhibition", "setting": "[2]", "value": "71% (active)"}, {"measurement": "growth inhibition", "setting": "at 50.0 µM", "value": 65, "unit": "%"}]}, {"smiles": "C#CC1=CC(=O)C(OC)=CC1=O", "values": [{"measurement": "growth inhibition", "setting": "[1]", "value": "77% (active)"}, {"measurement": "growth inhibition", "setting": "[2]", "value": "99% (active)"}, {"measurement": "growth inhibition", "setting": "at 50.0 µM", "value": 66.2, "unit": "%"}]}, {"smiles": "O=C(N/N=C/c1ccc2c(c1)CCC2)c1ccccc1[N+](=O)[O-]", "values": [{"measurement": "growth inhibition", "setting": "[1]", "value": 36, "unit": "%"}, {"measurement": "growth inhibition", "setting": "[2]", "value": "99% (active)"}, {"measurement": "growth inhibition", "setting": "at 50.0 µM", "value": "81.7% (active)"}]}, {"smiles": "CN(C)c1ccc(/C=C/c2ccnc3ccc4ccccc4c23)cc1", "values": [{"measurement": "growth inhibition", "setting": "[1]", "value": -3, "unit": "%"}, {"measurement": "growth inhibition", "setting": "[2]", "value": 37, "unit": "%"}, {"measurement": "growth inhibition", "setting": "at 50.0 µM", "value": "72% (active)"}]}]}
